Experiments:
Assay type in all cases: functional
Plasmodium falciparum [1] = test: GSK_TCMDC: Inhibition of Plasmodium falciparum 3D7 in whole red blood cells, using parasite LDH activity as an index of growth. Test compounds present at 2uM
Plasmodium falciparum [2] = test: GSK_TCMDC: Inhibition of Plasmodium falciparum Dd2 in whole red blood cells, using parasite LDH activity as an index of growth. Test compounds present at 2uM
HepG2 = test: GSK_TCMDC: Percent inhibition of human HepG2 cell line. Test compounds present at 10uM.

Row | SMILES | Inhibition (Plasmodium falciparum [1]) | Inhibition (Plasmodium falciparum [2]) | Inhibition (HepG2)
1 | CC(=O)Nc1ncc(C(=O)Nc2ccc(-c3cccc(-c4nc5cc(C(F)(F)F)ccc5[nH]4)c3)cc2)s1 | 100% | 92% | 79%
2 | CN1CCN(c2cccc(-c3nnc(-c4cccc(OCC(=O)NCc5ccc(C(F)(F)F)cc5)c4)o3)c2)CC1 | 98% | 86% | 10%
3 | CCN(CC)c1ccc(C(c2ccc(N(CC)CC)cc2)c2cccc([N+](=O)[O-])c2)cc1 | 91% | 68% | 39%
4 | CN1CCC(c2nc(N)no2)C1.O=C(O)C(=O)O (stereo not drawn) | 95% | 2% | 15%
5 | Cc1[nH]c(C)c(-c2ccc(-c3cccc(C(F)(F)F)c3)nc2)c(=O)c1Br | 97% | 96% | 28%
6 | Cc1cc(Nc2ccnc(-c3ccc(Cl)cc3)n2)ccn1 | 94% | 23% | 6%
7 | Cc1ccc2c(O)c([N+](=O)[O-])c(O)nc2c1 | 98% | 0% | 3%
8 | FC(F)(F)c1ccc2[nH]c(-c3cccc(-c4ccc(CNCc5cnn(-c6ccccc6)n5)cc4)c3)nc2c1.O=C(O)C(F)(F)F | 100% | 67% | 14%
9 | COc1cc(CNCCCNc2nc(=O)c3sccc3[nH]2)c2[nH]cc(Cl)c2c1.CS(=O)(=O)O | 96% | 0% | 29%
10 | Cc1ccoc1C(=O)Nc1ccc(-c2cccc(-c3nc4cccc(C)c4[nH]3)c2)cc1 | 95% | 69% | 15%
11 | CC(C)COc1ccc2ccccc2c1CNCCCCCCNCc1c(OCC(C)C)ccc2ccccc12.CS(=O)(=O)O | 90% | 95% | 99%
